In PubChem BioAssay (EPA / NIEHS):
Active and inactive are the calls of the source. Rule for the calls: active = hit-call score of the fitted dose curve at least 0.9, where 1 is the maximum; inactive = score below 0.9.

How the values were obtained:
Conditions in all cases: mRNA level, 48 h; actives raise or lower the signal
[1] = read-out: Cytochrome P450 3A4 (Homo sapiens) (UniProt P08684); experiment: LTEA_HepaRG_CYP3A4: Life Technologies and Expression Analysis (LTEA) Assay for CYP3A4 using HepaRG (AID 2283487)
Method in brief: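 Differentiated HepaRG cells, plated 48 h, then dosed 48 h in serum-free induction medium with 0.5% DMSO, 8 half-log concentrations up to 100 uM, duplicate. CYP3A4 mRNA by qRT-PCR, normalized to ACTB/GAPDH/POLR2A; bidirectional fit versus DMSO.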

[2] = read-out: DNA damage-inducible transcript 3 (DDIT3), DDIT3 (gene 1649); experiment: LTEA_HepaRG_DDIT3: Life Technologies and Expression Analysis (LTEA) Assay for DNA damage-inducible transcript 3 (DDIT3) using HepaRG (AID 2283488)
Method in brief: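 qRT-PCR readout (Fluidigm TaqMan), housekeeping-normalized to ACTB, GAPDH, POLR2A. HepaRG cells, 48 h exposure, 8-point half-log series from 100 uM in 0.5% DMSO, duplicates. Gain or loss of signal fitted against DMSO baseline.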

[3] = read-out: Early growth response protein 1 (EGR1) transcription factor, EGR1 (gene 1958); experiment: LTEA_HepaRG_EGR1: Life Technologies and Expression Analysis (LTEA) Assay for Early growth response protein 1 (EGR1) transcription factor using HepaRG (AID 2283490)
Method in brief: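 EGR1 transcript levels quantified by qRT-PCR (Fluidigm arrays) against three housekeeping genes after 48 h chemical exposure of HepaRG cells. Eight-point half-log series topping at 100 uM, 0.5% DMSO vehicle, analyzed for gain or loss.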

[4] = read-out: Ezrin (EZR), EZR (gene 7430); experiment: LTEA_HepaRG_EZR: Life Technologies and Expression Analysis (LTEA) Assay for Ezrin (EZR) using HepaRG (AID 2283491)
Method in brief: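 EZR transcript levels came from Fluidigm qRT-PCR and were normalized to three housekeeping genes after 48 h chemical exposure of HepaRG cells. Dosing used an 8-point half-log series with a 100 uM top concentration in 0.5% DMSO, tested in duplicate; both directions were fitted versus vehicle.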

[5] = read-out: Cytochrome P450 3A7 (Homo sapiens) (UniProt P24462); experiment: LTEA_HepaRG_CYP3A7: Life Technologies and Expression Analysis (LTEA) Assay for CYP3A7 using HepaRG (AID 2283492)
Method in brief: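 CYP3A7 transcript levels were read by TaqMan qRT-PCR on Fluidigm arrays after 48 h chemical exposure of human HepaRG cells, with housekeeping-gene normalisation. Eight half-log concentrations up to 100 uM in 0.5% DMSO were tested in duplicate.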

CYP3A5 (gene 1577) = experiment: LTEA_HepaRG_CYP3A5: Life Technologies and Expression Analysis (LTEA) Assay for CYP3A5 using HepaRG (AID 2283493)
Method in brief: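 qRT-PCR read-out: CYP3A5 transcript in HepaRG lysates, housekeeping-normalized (ACTB/GAPDH/POLR2A), fitted bidirectionally against 0.5% DMSO baseline. Exposure 48 h, eight half-log concentrations up to 100 uM, duplicates.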

[6] = read-out: Fatty Acid-Binding Protein 1 (FABP1), FABP1 (gene 2168); experiment: LTEA_HepaRG_FABP1: Life Technologies and Expression Analysis (LTEA) Assay for Fatty Acid-Binding Protein 1 (FABP1) using HepaRG (AID 2283494)
Method in brief: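 FABP1 expression by TaqMan qRT-PCR, normalised to three housekeeping genes, in HepaRG cells after 48 h chemical treatment. Eight-point half-log series topping at 100 uM in 0.5% DMSO, duplicates; gain or loss fitted relative to vehicle.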

[7] = read-out: Cytochrome P450 4A22 (Homo sapiens) (UniProt Q5TCH4); experiment: LTEA_HepaRG_CYP4A22: Life Technologies and Expression Analysis (LTEA) Assay for Cytochrome P450 4A22 (CYP4A22) using HepaRG (AID 2283495)
Method in brief: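 HepaRG, 48 h post-plating -> serum-free induction medium; dosed 48 h, duplicate, 8 conc. (100 uM top, half-log), 0.5% DMSO. Readout: CYP4A22 mRNA by qRT-PCR, ACTB/GAPDH/POLR2A normalization; gain/loss fit relative to DMSO.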

[8] = read-out: Glutathione S-Transferase (GSTA2), GSTA2 (gene 2939); experiment: LTEA_HepaRG_GSTA2: Life Technologies and Expression Analysis (LTEA) Assay for Glutathione S-Transferase (GSTA2) using HepaRG (AID 2283497)
Method in brief: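 GSTA2 transcript levels came from Fluidigm TaqMan qRT-PCR normalized to three housekeeping genes, fitted in both directions against DMSO. HepaRG cultures received chemicals for 48 h in serum-free induction medium (0.5% DMSO), 8 half-log concentrations up to 100 uM, duplicate.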

[9] = read-out: Glutamate-cysteine ligase catalytic (GCLC), GCLC (gene 2729); experiment: LTEA_HepaRG_GCLC: Life Technologies and Expression Analysis (LTEA) Assay for Glutamate-cysteine ligase catalytic (GCLC) using HepaRG (AID 2283498)
Method in brief: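 Expression by TaqMan qRT-PCR, normalized to three housekeeping genes (ACTB, GAPDH, POLR2A), with up- or down-regulation fitted against DMSO. HepaRG cells dosed in duplicate for 48 h with 8 half-log concentrations up to 100 uM, vehicle 0.5% DMSO.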

[10] = read-out: growth arrest and DNA damage 45 (GADD45G), GADD45G (gene 10912); experiment: LTEA_HepaRG_GADD45G: Life Technologies and Expression Analysis (LTEA) Assay for growth arrest and DNA damage 45 (GADD45G) using HepaRG (AID 2283499)
Method in brief: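 HepaRG, 48 h exposure, top 100 uM, half-log 8-point series, 0.5% DMSO vehicle, duplicates. Readout: GADD45G transcript by qRT-PCR (Fluidigm array), housekeeping-normalised (ACTB/GAPDH/POLR2A). Bidirectional curve fit vs DMSO baseline.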

[11] = read-out: Glutamate-cysteine ligase regulatory (GCLM), GCLM (gene 2730); experiment: LTEA_HepaRG_GCLM: Life Technologies and Expression Analysis (LTEA) Assay for Glutamate-cysteine ligase regulatory (GCLM) using HepaRG (AID 2283500)
Method in brief: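 HepaRG, 48 h dosing, 100 uM top, half-log x8, 0.5% DMSO vehicle. Readout: GCLM mRNA by TaqMan qRT-PCR, housekeeping-normalized (ACTB/GAPDH/POLR2A). Curves fit bidirectionally vs DMSO baseline.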

[12] = read-out: Heat shock 70 kDa protein 1 (HSPA1A), gene 3303; experiment: LTEA_HepaRG_HSPA1A: Life Technologies and Expression Analysis (LTEA) Assay for Heat shock 70 kDa protein 1 (HSPA1A) using HepaRG (AID 2283502)
Method in brief: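 HepaRG, 48 h exposure, 8-pt half-log CRC from 100 uM in 0.5% DMSO, duplicates. Readout: TaqMan qRT-PCR of HSPA1A mRNA, housekeeping-normalized (ACTB/GAPDH/POLR2A). Bidirectional fit vs 0.5% DMSO baseline.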

[13] = read-out: Hypoxia-inducible factor 1-alpha (Homo sapiens) (UniProt Q16665); experiment: LTEA_HepaRG_HIF1A: Life Technologies and Expression Analysis (LTEA) Assay for Hypoxia-inducible factor 1 (HIF1A) Trancription factor using HepaRG (AID 2283503)
Method in brief: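 Gain- or loss-of-signal HIF1A mRNA changes are fitted against a DMSO baseline. HepaRG cultures receive eight concentrations, highest 100 uM, for 48 h in serum-free induction medium with 0.5% DMSO.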

[14] = read-out: 3-Hydroxy-3-Methylglutaryl-CoA Synthase 2 (HMGCS2), HMGCS2 (gene 3158); experiment: LTEA_HepaRG_HMGCS2: Life Technologies and Expression Analysis (LTEA) Assay for 3-Hydroxy-3-Methylglutaryl-CoA Synthase 2 (HMGCS2) using HepaRG (AID 2283504)
Method in brief: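 qRT-PCR read-out of HMGCS2 transcript, normalised to three housekeeping genes, in HepaRG cells after 48 h chemical exposure. Eight-point curves from 100 uM, half-log dilutions, 0.5% DMSO vehicle; gain or loss fitted relative to DMSO baseline.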

HGF (gene 3082) = experiment: LTEA_HepaRG_HGF: Life Technologies and Expression Analysis (LTEA) Assay for Hepatocyte Growth Facto (HGF) using HepaRG (AID 2283505)
Method in brief: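 HepaRG, 48 h dosing, 8-pt half-log series from 100 uM in 0.5% DMSO, duplicates. Readout: TaqMan qRT-PCR of HGF mRNA, housekeeping-normalized; bidirectional curve fit vs DMSO baseline.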

[15] = read-out: Insulin Like Growth Factor 1 (IGF1), IGF1 (gene 3479); experiment: LTEA_HepaRG_IGF1: Life Technologies and Expression Analysis (LTEA) Assay for Insulin Like Growth Factor 1 (IGF1) using HepaRG (AID 2283506)
Method in brief: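 qRT-PCR readout of IGF1 mRNA, normalized to three housekeeping genes, after 48 h chemical exposure of HepaRG cells. Concentrations: 8-point half-log series, top 100 uM, 0.5% DMSO vehicle. Gain or loss fitted against DMSO baseline.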

[16] = read-out: Cytochrome P450 7A1 (Homo sapiens) (UniProt P22680); experiment: LTEA_HepaRG_CYP7A1: Life Technologies and Expression Analysis (LTEA) Assay for Cytochrome P450 7A1 (CYP7A1) using HepaRG (AID 2283496)
Method in brief: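 Using 0.5% DMSO as vehicle and baseline, chemicals were tested in duplicate over an 8-point range from 100 uM on HepaRG cells for 48 h; qRT-PCR signals were normalised to ACTB, GAPDH and POLR2A.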

[17] = read-out: Glutathione S-transferase M3 (GSTM3), GSTM3 (gene 2947); experiment: LTEA_HepaRG_GSTM3: Life Technologies and Expression Analysis (LTEA) Assay for Glutathione S-transferase M3 (GSTM3) using HepaRG (AID 2283501)
Method in brief: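 qRT-PCR read-out of GSTM3 transcript, normalized to three housekeeping genes, from human HepaRG cells after 48 h chemical exposure. Eight-point half-log series, top 100 uM, 0.5% DMSO vehicle; gain or loss fitted relative to DMSO baseline.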

Measured: AC50

Chain of Cytochrome P450 3A7 (Homo sapiens) (P24462 whole entry, looked up): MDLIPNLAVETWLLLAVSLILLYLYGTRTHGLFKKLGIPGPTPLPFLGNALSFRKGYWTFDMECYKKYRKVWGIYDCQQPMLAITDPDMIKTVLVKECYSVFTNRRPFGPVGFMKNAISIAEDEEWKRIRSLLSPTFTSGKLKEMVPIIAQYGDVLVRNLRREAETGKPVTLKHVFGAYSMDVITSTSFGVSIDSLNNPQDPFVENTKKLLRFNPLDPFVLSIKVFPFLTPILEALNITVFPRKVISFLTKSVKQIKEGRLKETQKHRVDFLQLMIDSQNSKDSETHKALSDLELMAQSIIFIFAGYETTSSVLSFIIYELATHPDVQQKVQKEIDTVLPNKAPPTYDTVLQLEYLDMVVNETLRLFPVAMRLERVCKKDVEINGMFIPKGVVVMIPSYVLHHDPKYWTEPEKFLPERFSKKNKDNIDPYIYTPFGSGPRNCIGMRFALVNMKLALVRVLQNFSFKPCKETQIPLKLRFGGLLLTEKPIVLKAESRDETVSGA
Chain of Cytochrome P450 3A4 (Homo sapiens) (P08684 whole entry, looked up): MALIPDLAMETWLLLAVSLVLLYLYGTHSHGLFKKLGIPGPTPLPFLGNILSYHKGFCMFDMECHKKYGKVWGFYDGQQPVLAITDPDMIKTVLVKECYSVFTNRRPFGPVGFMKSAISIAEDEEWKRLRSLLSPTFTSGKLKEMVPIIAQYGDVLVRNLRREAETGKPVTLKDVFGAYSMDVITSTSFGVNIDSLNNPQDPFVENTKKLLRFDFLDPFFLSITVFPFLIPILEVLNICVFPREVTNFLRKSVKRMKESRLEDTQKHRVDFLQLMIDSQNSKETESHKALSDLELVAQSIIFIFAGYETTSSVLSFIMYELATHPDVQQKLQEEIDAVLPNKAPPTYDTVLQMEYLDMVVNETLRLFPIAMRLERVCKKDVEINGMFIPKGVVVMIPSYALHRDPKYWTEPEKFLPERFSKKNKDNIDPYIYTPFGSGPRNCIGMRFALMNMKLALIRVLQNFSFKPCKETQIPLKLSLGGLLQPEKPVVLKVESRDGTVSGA
Chain of Hypoxia-inducible factor 1-alpha (Homo sapiens) (Q16665 whole entry, looked up): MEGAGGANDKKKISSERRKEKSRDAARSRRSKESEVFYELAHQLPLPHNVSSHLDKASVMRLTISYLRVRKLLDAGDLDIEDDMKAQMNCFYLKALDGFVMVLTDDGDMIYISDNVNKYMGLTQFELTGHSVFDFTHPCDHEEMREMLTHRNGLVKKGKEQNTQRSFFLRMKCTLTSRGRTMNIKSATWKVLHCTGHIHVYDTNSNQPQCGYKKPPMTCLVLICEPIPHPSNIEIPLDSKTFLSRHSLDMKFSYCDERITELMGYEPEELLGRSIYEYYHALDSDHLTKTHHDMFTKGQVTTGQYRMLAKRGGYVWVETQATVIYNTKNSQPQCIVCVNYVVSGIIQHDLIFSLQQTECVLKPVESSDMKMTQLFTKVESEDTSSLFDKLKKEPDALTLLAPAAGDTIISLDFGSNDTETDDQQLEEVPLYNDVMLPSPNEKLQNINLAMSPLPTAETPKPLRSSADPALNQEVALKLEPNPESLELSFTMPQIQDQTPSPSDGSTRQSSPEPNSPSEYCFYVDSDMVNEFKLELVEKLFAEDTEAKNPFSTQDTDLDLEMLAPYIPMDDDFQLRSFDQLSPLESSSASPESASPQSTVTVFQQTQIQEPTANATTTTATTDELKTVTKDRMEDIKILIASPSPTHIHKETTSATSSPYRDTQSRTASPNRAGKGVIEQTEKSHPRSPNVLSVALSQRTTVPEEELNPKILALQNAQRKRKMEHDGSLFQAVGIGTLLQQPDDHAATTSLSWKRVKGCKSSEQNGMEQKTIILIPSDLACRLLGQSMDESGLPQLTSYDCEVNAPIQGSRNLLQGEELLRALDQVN

CCCCSP(=O)(SCCCC)SCCCC
active: [1] 26.1 µM | [2] 76 µM | [6] 92.5 µM | [7] 68.1 µM | [14] 50 µM | [15] 65.7 µM
not listed: [16] | [17]
inactive: all other assays above

CCCCOC(=O)[C@@H](C)Oc1ccc(Oc2ccc(C#N)cc2F)cc1
active: [7] 18.7 µM | [14] 25.8 µM
not listed: [17]
inactive: all other assays above

CON=C(C(=O)OC)c1ccccc1CON=C(C)c1cccc(C(F)(F)F)c1
active: [1] 13.1 µM | [5] 19.5 µM | CYP3A5 (gene 1577) 50 µM | [15] 50 µM
not listed: [17]
inactive: all other assays above

CCOP(=O)(OCC)Oc1cc(C)nc(C(C)C)n1
not listed: [16] | [17]
inactive: all other assays above

CCOP(=S)(OCC)Oc1ccc2c(C)c(Cl)c(=O)oc2c1
active: [2] 80.3 µM | [6] 24.6 µM | [7] 50 µM | [16] 15.5 µM | [8] 82 µM | [10] 50 µM | [14] 51.8 µM | [15] 33.8 µM
not listed: [1] | [17]
inactive: all other assays above

COc1ccc(C(=CC(=O)N2CCOCC2)c2ccc(Cl)cc2)cc1OC
active: [1] 9.63 µM | [7] 50 µM | [15] 14.1 µM
not listed: [16]
inactive: all other assays above

C#CC(C)(C)NC(=O)c1cc(Cl)cc(Cl)c1
active: [1] 5.13 µM | [5] 4.98 µM | [7] 40.9 µM | [15] 14.8 µM
not listed: [17]
inactive: all other assays above

CCc1cccc(CC)c1N(COC)C(=O)CCl
not listed: [17]
inactive: all other assays above
